# Source: PubChem BioAssay
# Activity calls are given as the source filed them.
# Columns and labels:
# [1] = system: Plasmodium falciparum Sir2 (PF13_0152, Sir2A); experiment: pfSir2 binders on small-molecule microarrays, primary screen, biochemical, small-molecule microarray, 635 nm fluorescence (AID 1098); details: small-molecule microarray binding, fluorescence 635 nm; higher = more signal;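 also: score merges spot fluorescence intensity with its signal-to-noise ratio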
# [2] = small-molecule microarray binders of probe aDKK1, primary screen, biochemical, biotinylated probe, 635/667 nm fluorescence (AID 1099); details: higher = more signal;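 also: score merges 667nm spot fluorescence with signal to noise across triplicate slides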
# [3] = small-molecule microarray binders of probe aCHRDL2, primary screen, biochemical, biotinylated probe, 635/667 nm fluorescence (AID 1100); details: higher = more signal
# [4] = splicing luciferase reporter signal modulators, primary screen, spliceosome inhibition project, cell-based, HEK293, splice +/- reporter (AID 1101); details: luminescence, 24 h, higher = more signal, called active from +8 up or from −8 down;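 also: HEK293 cells carrying a splicing-competent luciferase reporter gene; test concentration not given here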
# [5] = target: Fibroblast growth factor 10 (Homo sapiens) (UniProt O15520); experiment: FGF10 binders on small-molecule microarrays, primary screen, biochemical, small-molecule microarray, 635 nm fluorescence (AID 1102); details: FGF10 binding, fluorescence 635 nm, higher = more signal
# Chain of Fibroblast growth factor 10 (Homo sapiens) (O15520 whole entry, looked up): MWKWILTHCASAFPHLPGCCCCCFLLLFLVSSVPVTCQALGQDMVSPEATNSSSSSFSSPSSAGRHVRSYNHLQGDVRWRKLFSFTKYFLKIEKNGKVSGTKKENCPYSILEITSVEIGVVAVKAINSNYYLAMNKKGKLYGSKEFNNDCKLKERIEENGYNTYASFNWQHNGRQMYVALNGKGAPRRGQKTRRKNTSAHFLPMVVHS
# [6] = system: glycogen synthase kinase-3 (GSK3A per assay name; protocol says GSK3B); experiment: GSK3 binders on small-molecule microarrays, primary screen, biochemical, small-molecule microarray, 635 nm fluorescence, GSK3A (AID 1103); details: small-molecule microarray binding, fluorescence 635 nm; higher = more signal; also: the record names both GSK3A and GSK3B
# [7] = target: Epidermal growth factor receptor (Homo sapiens) (UniProt P00533); experiment: EGFR binders on small-molecule microarrays, primary screen, biochemical, small-molecule microarray, 635 nm fluorescence (AID 1104); details: EGFR binding, higher = more signal;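 also: score merges 667 nm emission intensity with spot signal to noise over triplicate slides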
# Chain of Epidermal growth factor receptor (Homo sapiens) (P00533 whole entry, looked up): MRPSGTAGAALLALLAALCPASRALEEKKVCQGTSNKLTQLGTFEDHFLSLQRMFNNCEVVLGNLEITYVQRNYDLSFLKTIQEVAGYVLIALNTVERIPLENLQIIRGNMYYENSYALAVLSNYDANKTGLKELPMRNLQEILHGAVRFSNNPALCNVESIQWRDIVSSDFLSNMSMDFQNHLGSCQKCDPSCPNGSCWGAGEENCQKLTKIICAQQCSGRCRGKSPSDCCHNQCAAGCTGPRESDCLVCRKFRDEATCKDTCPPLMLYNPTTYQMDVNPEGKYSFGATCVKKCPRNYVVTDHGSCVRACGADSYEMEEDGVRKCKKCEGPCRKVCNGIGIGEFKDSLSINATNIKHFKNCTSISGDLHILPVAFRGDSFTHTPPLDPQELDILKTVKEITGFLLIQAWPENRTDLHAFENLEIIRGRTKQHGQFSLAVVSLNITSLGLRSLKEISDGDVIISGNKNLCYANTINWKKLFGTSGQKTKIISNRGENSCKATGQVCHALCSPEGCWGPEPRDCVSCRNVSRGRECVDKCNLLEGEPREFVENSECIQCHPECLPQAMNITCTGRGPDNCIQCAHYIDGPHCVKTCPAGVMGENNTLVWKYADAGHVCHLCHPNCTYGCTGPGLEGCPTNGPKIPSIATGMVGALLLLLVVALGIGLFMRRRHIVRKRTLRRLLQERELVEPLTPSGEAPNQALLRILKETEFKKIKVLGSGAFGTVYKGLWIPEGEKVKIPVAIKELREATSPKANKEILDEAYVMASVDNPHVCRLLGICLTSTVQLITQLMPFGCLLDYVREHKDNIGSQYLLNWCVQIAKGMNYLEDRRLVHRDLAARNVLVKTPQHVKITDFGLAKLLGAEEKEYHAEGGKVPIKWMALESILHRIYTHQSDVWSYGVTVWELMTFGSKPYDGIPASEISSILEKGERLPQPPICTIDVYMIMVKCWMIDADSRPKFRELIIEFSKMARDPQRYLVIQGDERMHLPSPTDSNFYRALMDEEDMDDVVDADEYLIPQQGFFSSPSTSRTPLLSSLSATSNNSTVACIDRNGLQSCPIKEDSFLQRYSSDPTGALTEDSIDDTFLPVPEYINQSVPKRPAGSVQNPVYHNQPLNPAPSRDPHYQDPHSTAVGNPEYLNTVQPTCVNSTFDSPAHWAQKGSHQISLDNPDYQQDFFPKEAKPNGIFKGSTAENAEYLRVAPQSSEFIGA
# [8] = target: Follistatin-related protein 3 (Homo sapiens) (UniProt O95633); experiment: FSTL3 binders on small-molecule microarrays, primary screen, biochemical, small-molecule microarray, 635 nm fluorescence (AID 1105); details: FSTL3 binding, higher = more signal;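 also: score merges emission near 667 nm and signal to noise per printed spot across three slides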
# Chain of Follistatin-related protein 3 (Homo sapiens) (O95633 whole entry, looked up): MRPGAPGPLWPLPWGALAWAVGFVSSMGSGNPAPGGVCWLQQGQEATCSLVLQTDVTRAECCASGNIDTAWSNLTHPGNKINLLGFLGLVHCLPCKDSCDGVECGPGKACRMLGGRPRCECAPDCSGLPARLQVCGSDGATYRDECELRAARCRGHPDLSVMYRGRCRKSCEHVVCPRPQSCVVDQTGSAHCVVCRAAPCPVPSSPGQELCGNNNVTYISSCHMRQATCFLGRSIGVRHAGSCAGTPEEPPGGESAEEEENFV
# [9] = target: Dickkopf-related protein 1 (Homo sapiens) (UniProt O94907); experiment: DKK1 binders on small-molecule microarrays, primary screen, biochemical, small-molecule microarray, 635 nm fluorescence scan (AID 1106); details: DKK1 binding, higher = more signal;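 also: score merges emission near 667 nm with signal to noise over three replicate slides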
# Chain of Dickkopf-related protein 1 (Homo sapiens) (O94907 whole entry, looked up): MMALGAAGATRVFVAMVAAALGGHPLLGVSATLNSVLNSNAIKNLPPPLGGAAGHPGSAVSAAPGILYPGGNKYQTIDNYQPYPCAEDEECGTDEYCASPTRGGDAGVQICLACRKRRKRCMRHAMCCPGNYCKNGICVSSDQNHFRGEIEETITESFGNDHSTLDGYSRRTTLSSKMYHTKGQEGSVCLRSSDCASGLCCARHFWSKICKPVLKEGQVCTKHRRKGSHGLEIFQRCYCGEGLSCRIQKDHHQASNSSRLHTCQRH
# [10] = system: Inhibin beta A chain (activin A); experiment: INHBA (activin A) binders on microarrays, primary screen, biochemical, small-molecule microarray, 635 nm fluorescence scan (AID 1107); details: small-molecule microarray binding, higher = more signal;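 also: mouse activin A protein probed at 4.33 µg/mL on printed slides; score merges bound-protein fluorescence near 667 nm with spot signal-to-noise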
# [11] = system: Human papillomavirus type 1a protein E7 (residues 44-93); experiment: HPV1a E7 fragment binders on microarrays, primary screen, biochemical, small-molecule microarray, residues 44-93, 635 nm fluorescence (AID 1108); details: small-molecule microarray binding, fluorescence 635 nm; higher = more signal;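 also: E7 fragment applied at 1 µg/mL in TBST for 1 h at 4 C; score combines spot fluorescence with its signal to noise ratio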
# [12] = modulators of HCV replicon luciferase signal, primary screen, HCV replication inhibitor project, Huh7 cells, luciferase reporter (AID 1109); details: 48 h, higher = more signal;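 also: huh7 hepatoma cells harbouring a luciferase neomycin HCV replicon reporter; luciferase luminescence as measure of HCV replicon replication; test concentration not given here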
# [13] = target: Left-right determination factor 2 (Homo sapiens) (UniProt O00292); experiment: LEFTY2 binders on small-molecule microarrays, primary screen, biochemical, small-molecule microarray, 635 nm fluorescence scan (AID 1110); details: LEFTY2 binding, higher = more signal
# Chain of Left-right determination factor 2 (Homo sapiens) (O00292 whole entry, looked up): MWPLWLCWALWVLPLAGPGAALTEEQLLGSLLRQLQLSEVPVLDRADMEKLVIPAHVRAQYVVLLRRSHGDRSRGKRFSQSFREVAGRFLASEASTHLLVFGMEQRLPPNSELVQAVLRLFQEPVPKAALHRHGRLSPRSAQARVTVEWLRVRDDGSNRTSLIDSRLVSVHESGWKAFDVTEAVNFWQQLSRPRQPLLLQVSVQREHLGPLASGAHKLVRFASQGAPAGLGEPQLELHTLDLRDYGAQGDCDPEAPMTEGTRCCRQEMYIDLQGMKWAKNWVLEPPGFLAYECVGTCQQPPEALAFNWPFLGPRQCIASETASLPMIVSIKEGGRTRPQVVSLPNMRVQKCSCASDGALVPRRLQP
# [14] = target: Calmodulin-1 (Homo sapiens) (UniProt P0DP23); experiment: CALM1 binders on microarrays, EGTA buffer, profiling panel, biochemical, small-molecule microarray, Cy5-labelled CALM1 (AID 1111); details: Cy5-CALM1 binding fluorescence, higher = more signal;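 also: labelled calmodulin applied in Tris saline Tween buffer holding calcium plus EGTA and DTT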
# [15] = target: Calmodulin-1 (Homo sapiens) (UniProt P0DP23); experiment: calcium-bound CALM1 binders on microarrays, profiling panel, artefact control for SMM control-protein annotation, biochemical, small-molecule microarray, Cy5-labelled CALM1, plus calcium (AID 1112); details: Cy5-CALM1 binding fluorescence, higher = more signal;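 also: score merges spot fluorescence with signal to noise from triplicate slides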
# [16] = small-molecule microarray binders of probe aWnt5a, primary screen, biochemical, biotinylated probe, 635/667 nm fluorescence (AID 1113); details: higher = more signal;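 also: score merges 667 nm fluorescence intensity with signal-to-noise per printed feature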
# [17] = small-molecule microarray binders of probe aShh, primary screen, biochemical, biotinylated probe, 635/667 nm fluorescence (AID 1114); details: higher = more signal;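 also: probe is biotin-labelled aShh protein from a stem cell growth factor screen; measures binding of labelled protein to compounds printed on the slide; score merges feature fluorescence at 667 nm with signal-to-noise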
# [18] = small-molecule microarray binders of probe aNog, primary screen, biochemical, biotinylated probe, 635/667 nm fluorescence (AID 1115); details: higher = more signal;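 also: probe is biotinylated aNog protein used at 0.15 µg/mL for 1 h at 4 C; z-score combines 667 nm fluorescence of each spot with its signal to noise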
# [19] = target: Torsin-1A-interacting protein 1 (Homo sapiens) (UniProt Q5JTV8); experiment: LAP1 binders from COS7 cell lysate, primary screen, small-molecule microarray, 635/667 nm fluorescence (AID 1116); details: COS7-hLAP1 lysate binding, 635 nm fluorescence, higher = more signal
# Chain of Torsin-1A-interacting protein 1 (Homo sapiens) (Q5JTV8 whole entry, looked up): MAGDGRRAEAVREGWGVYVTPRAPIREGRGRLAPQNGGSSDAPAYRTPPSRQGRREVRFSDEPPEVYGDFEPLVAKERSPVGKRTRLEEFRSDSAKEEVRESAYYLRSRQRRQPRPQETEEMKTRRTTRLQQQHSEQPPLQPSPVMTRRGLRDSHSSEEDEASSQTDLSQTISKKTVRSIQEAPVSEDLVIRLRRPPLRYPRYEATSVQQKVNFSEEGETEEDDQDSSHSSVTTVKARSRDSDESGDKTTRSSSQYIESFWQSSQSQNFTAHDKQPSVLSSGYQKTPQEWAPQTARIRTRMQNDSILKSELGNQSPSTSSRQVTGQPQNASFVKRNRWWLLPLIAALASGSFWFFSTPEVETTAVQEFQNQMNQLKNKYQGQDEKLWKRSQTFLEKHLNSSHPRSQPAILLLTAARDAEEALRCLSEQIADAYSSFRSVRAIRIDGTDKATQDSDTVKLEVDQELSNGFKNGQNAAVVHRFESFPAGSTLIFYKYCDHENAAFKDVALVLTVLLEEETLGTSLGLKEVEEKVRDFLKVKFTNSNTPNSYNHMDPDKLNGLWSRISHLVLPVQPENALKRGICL
# [20] = target: Alpha-bungarotoxin (Bungarus multicinctus) (UniProt P60615); experiment: alpha-bungarotoxin binders on microarray, profiling panel, artefact control for SMM control protein annotation, biochemical, small-molecule microarray, Alexa647 label, 635/667 nm fluorescence (AID 1117); details: alpha-BTX-A647 binding fluorescence, higher = more signal
# Chain of Alpha-bungarotoxin (Bungarus multicinctus) (P60615 whole entry, looked up): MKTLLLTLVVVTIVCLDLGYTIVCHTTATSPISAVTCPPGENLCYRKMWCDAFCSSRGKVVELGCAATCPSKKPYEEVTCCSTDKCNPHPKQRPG
Structure (SMILES),composite z-score [1],composite z-score [2],composite z-score [3],z-score [4],composite z-score [5],composite z-score [6],composite z-score [7],composite z-score [8],composite z-score [9],composite z-score [10],composite z-score [11],z-score [12],composite z-score [13],composite z-score [14],composite z-score [15],composite z-score [16],composite z-score [17],composite z-score [18],composite z-score [19],composite z-score [20]
O=C1NC(=O)C2C1C=CC(C(O)c1ccc3c(c1)OCO3)N2Nc1ccc(Cl)cc1Cl (stereo not given),0.981,0.849,1.06,0.889 (inactive),0.553,-0.334,0.205,0.304,-0.278,1.19,-0.85,-0.795,-0.0483,1.43,0.527,-0.0846,-0.232,0.265,1.73,0.114
O=C1c2ccccc2[C@](Cc2ccccc2I)(C(=O)NCC(F)(F)F)[C@H](c2ccc(CO)cc2)N1Cc1ccccc1,1.14,0.0143,0.296,-0.507 (inactive),0.269,0.848,-0.0654,0.871,-0.316,0.545,1.42,-0.673,-0.38,1.4,0.464,-0.155,0.0048,0.0139,0.419,0.928
COCCOC(=O)N1C(=O)[C@@]2(c3cc(C#CCNC(N)=O)ccc31)[C@H](C(=O)N1CCCCCCC1)[C@H]1C(=O)O[C@H](c3ccccc3)[C@H](c3ccccc3)N1[C@@H]2c1ccc(OCCO)cc1,0.918,0.774,0.989,0.524 (inactive),0.544,0.211,0.588,0.762,0.0313,0.999,0.748,-0.431,0.277,1.13,0.801,0.0075,-0.138,-0.118,0.263,1.09
CC1=C2[C@@H](CCc3ccccc3)OB(O)C[C@@H]2[C@@H]2C(=O)C=CC(=O)[C@@H]2C1,0.338,-0.102,-0.48,3.33 (inactive),1.28,0.612,0.309,0.853,0.636,0.729,0.808,-2.13,1.12,0.281,-0.172,0.0101,-0.214,-0.375,0.464,1.2
CC(C)(C)N1CC=CC23O[C@@H]4C=CCCOC(=O)C4[C@H]2C(=O)N(CCCO)[C@@H]3C1=O (stereo not given in full),-0.992,1.43,-0.0642,-1.1 (inactive),-0.681,-0.764,-0.608,-0.788,-0.0177,1.38,-0.371,-1.17,-0.611,-0.801,-0.97,-0.172,-0.0769,-0.118,0.0642,-1.39
COCCOC(=O)N1C(=O)[C@@]2(c3cc(C#CCC(C(=O)OC)C(=O)OC)ccc31)[C@H](c1ccc(OCCO)cc1)N1[C@H](c3ccccc3)[C@H](c3ccccc3)OC(=O)[C@H]1[C@@H]2C(N)=O,1.46,0.0751,0.443,-1.6 (inactive),1.1,1.24,0.603,1.26,0.57,0.324,1.35,-1.12,0.535,1.61,0.193,-0.0718,0.0639,0.129,-0.189,0.992
COc1ccc([Si](C)(C)[C@H]2[C@H](CC(=O)N3CCC[C@H]3CO)O[C@@]3(C(=O)N(Cc4ccc(N5C(=O)c6cccc7cccc5c67)cc4)c4ccccc43)[C@@H]2C)cc1,1.4,0.184,0.0075,-1.17 (inactive),0.651,1.2,0.6,1.35,0.736,0.4,1.14,-1.96,0.758,0.325,-0.544,-0.0944,0.151,0.473,0.585,2.05
COCCOC(=O)N1C(=O)[C@@]2(c3cc(C#CCNC(N)=O)ccc31)[C@H](C(N)=O)[C@H]1C(=O)O[C@H](c3ccccc3)[C@H](c3ccccc3)N1[C@@H]2c1ccc(OCCO)cc1,1.05,0.0301,0.721,0.731 (inactive),0.535,0.737,0.793,1.45,0.825,1.35,1.29,-1.11,0.582,0.701,0.257,-0.1,-0.156,0.271,1.03,0.617
CC(C)(C)OC(=O)CC[C@]1(C(=O)N2CCCCC2)N=C(c2ccc(OCCCO)cc2)O[C@H]1c1ccccc1CN=[N+]=[N-],1.68,0.978,0.92,-3.65 (inactive),1.42,1.3,0.604,1.41,0.414,1.21,0.804,-2.03,0.888,0.958,0.566,0.0044,0.439,0.659,2.52,0.12
CC[C@@H]1[C@@H]2C3C(=O)N(CC)C(=O)C3CC(=O)[C@@H]2[C@H](c2ccc(C)cc2)N1S(=O)(=O)c1ccc(C)cc1 (stereo not given in full),0.426,0.384,0.246,-1.52 (inactive),0.859,1.31,0.174,0.748,0.238,0.241,1.42,-1.64,0.336,0.742,0.409,-0.0761,0.232,-0.546,1.22,0.564
COC(=O)[C@@]1(Cc2ccc(OC)cc2)[C@H]2c3cc(C(=O)N4CCCC4)n(Cc4ccc(C)o4)c3C[C@H]2CN1C(=O)c1ccccc1,1.34,0.839,0.751,-0.293 (inactive),1.24,1.09,0.232,1.32,-0.0427,1.19,1.2,-3.68,-0.242,0.493,0.0918,0.457,0.444,-0.504,0.762,0.287
